According to PubChem BioAssay (EPA / NIEHS):
Results filed as inconclusive are left out. More than one record can exist for a structure, and the calls need not agree. Active and inactive are the calls of the source. Rule for the calls, unless noted: active = hit-call score of the fitted dose curve at least 0.9, where 1 is the maximum; inconclusive = response in the unintended direction; inactive = score below 0.9.

Key:
[1] = molecular target: Estrogen receptor (Homo sapiens) (UniProt P03372); assay: OT_ERa_GFPERaERE_0480: Odyssey Thera (OT) 8-hour HeLa Transcription Induction Assay for Estrogen Receptor (AID 2283381; active = hit-call score of the fitted dose curve at least 0.9, where 1 is the maximum; inactive = score below 0.9)
Sequence of Estrogen receptor (Homo sapiens) (P03372 whole entry, looked up): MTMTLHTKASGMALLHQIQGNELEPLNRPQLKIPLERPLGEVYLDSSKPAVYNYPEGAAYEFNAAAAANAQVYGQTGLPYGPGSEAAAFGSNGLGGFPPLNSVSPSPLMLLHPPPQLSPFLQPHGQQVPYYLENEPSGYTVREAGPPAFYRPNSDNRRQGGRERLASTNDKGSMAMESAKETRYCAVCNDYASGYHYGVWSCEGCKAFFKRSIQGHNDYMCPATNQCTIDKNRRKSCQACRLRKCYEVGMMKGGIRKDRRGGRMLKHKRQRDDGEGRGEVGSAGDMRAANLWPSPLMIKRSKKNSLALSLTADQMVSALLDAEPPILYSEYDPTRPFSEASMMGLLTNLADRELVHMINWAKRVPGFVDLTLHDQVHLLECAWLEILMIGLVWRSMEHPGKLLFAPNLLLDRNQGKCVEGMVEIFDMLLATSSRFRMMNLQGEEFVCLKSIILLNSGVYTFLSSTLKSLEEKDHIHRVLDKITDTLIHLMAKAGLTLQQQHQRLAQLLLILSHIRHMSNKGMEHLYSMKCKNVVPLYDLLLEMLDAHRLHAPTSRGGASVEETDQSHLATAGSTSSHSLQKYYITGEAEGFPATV
In short: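 Fluorescence microscopy with high-content image analysis measures ERE-driven GFP induction in HeLa cells at 8 h post-dose. Increases fitted against DMSO baseline.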

[2] = molecular target: Estrogen receptor (Homo sapiens) (UniProt P03372); assay: OT_ERa_GFPERaERE_0120: Odyssey Thera (OT) 2-hour HeLa Transcription Induction Assay for Estrogen Receptor (AID 2283382)
In short: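 Fluorescence-microscopy images of the GFP-ERα/ERE reporter, scored by high-content image algorithms, give the readout. HeLa exposure lasted 2 h, and only signal increase over DMSO was fitted.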

[3] = molecular target: Bile acid receptor (Homo sapiens) (UniProt Q96RI1); assay: OT_FXR_FXRSRC1_1440: Odyssey Thera (OT) 24-hour HEK293T Protein-Complementation Assay for Farnesoid X receptor/SRC-1 Co-activator (AID 2283384)
Sequence of Bile acid receptor (Homo sapiens) (Q96RI1 whole entry, looked up, the tested form may be a part): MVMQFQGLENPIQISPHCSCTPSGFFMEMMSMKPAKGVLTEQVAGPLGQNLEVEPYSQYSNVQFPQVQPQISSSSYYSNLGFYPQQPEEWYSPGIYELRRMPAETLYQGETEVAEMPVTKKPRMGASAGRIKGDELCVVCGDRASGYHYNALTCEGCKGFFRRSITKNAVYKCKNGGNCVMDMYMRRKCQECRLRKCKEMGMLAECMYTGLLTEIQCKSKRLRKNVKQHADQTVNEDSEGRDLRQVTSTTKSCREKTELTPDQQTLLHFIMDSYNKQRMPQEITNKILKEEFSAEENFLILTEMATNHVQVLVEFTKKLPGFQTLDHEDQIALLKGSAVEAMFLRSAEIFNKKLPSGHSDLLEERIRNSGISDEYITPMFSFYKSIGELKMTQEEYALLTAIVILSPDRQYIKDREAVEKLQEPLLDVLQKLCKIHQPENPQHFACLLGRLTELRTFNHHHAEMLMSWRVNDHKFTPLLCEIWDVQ
In short: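 Protein-fragment complementation: FXR and SRC-1 fused to reporter fragments that reassemble on interaction, read by fluorescence intensity. Human HEK293T cells measured 24 h post-dose; positive-direction fit versus DMSO.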

[4] = molecular target: Retinoic acid receptor RXR-alpha (Homo sapiens) (UniProt P19793); assay: OT_NURR1_NURR1RXRa_1440: Odyssey Thera (OT) 24-hour HEK293T Protein Complementation Assay for Nurr1/retinoid X receptor (RXR) (AID 2283386)
Sequence of Retinoic acid receptor RXR-alpha (Homo sapiens) (P19793 whole entry, looked up, the tested form may be a part): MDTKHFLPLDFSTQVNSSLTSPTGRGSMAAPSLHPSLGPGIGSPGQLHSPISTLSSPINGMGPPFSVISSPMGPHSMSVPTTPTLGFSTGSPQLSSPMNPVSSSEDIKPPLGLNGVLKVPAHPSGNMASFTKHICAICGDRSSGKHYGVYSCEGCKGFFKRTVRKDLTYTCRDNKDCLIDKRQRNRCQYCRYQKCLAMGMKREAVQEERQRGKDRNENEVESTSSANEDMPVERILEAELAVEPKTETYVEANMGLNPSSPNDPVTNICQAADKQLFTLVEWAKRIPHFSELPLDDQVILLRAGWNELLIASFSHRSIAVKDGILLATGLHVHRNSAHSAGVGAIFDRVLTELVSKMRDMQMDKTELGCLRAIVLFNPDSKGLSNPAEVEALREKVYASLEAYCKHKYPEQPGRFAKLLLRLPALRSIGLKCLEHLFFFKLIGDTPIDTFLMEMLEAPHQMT
In short: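 Gain in fluorescence, fitted relative to DMSO, reflects Nurr1–RXRα association in HEK293T cells after 24 h dosing. Bait and prey are each linked to a reporter-protein fragment that reassembles on interaction.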

[5] = molecular target: Peroxisome proliferator-activated receptor gamma (Homo sapiens) (UniProt P37231); assay: OT_PPARg_PPARgSRC1_0480: Odyssey Thera (OT) 8-hour Protein-Complementation Assay for Peroxisome Proliferator-activated Receptor Gamma / SRC-1 Co-activator (AID 2283387)
Sequence of Peroxisome proliferator-activated receptor gamma (Homo sapiens) (P37231 whole entry, looked up, the tested form may be a part): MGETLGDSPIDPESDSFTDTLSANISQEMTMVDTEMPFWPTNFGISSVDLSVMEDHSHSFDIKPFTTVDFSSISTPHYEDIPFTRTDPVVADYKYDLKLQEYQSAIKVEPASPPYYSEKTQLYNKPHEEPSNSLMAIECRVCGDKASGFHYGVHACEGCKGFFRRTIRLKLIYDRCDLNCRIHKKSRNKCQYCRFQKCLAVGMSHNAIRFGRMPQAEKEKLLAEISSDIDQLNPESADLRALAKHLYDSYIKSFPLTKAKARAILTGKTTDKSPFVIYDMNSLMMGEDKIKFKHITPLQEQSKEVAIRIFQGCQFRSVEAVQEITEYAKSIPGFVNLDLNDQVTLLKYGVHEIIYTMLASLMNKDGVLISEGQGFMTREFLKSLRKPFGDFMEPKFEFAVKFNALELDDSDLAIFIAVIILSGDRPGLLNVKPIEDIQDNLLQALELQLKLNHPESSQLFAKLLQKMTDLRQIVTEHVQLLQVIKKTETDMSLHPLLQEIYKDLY
In short: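 Protein-fragment complementation of split Venus YFP reports PPARg/SRC-1 interaction in HEK293T (transfected 48 h before treatment), exposed 8 h. Readout: N/C fluorescence ratio at 488 nm from imaging, Draq5 for segmentation, positive fit relative to DMSO.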

[6] = molecular target: Peroxisome proliferator-activated receptor gamma (Homo sapiens) (UniProt P37231); assay: OT_PPARg_PPARgSRC1_1440: Odyssey Thera (OT) 24-hour Protein-Complementation Assay for Peroxisome Proliferator-activated Receptor Gamma/ SRC-1 Co-activator (AID 2283388)
In short: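 HEK293T cells transiently transfected with PPARg and SRC-1 fused via (Gly4Ser)2 linker to split Venus YFP fragments (IFP1/IFP2) were dosed 24 h; fixed, Draq5-stained, imaged at 488/635 nm; nuclear/cytoplasmic fluorescence ratio scored versus DMSO baseline, gain-of-signal.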

[7] = molecular target: Retinoic acid receptor RXR-alpha (Homo sapiens) (UniProt P19793); assay: OT_NURR1_NURR1RXRa_0480: Odyssey Thera (OT) 8-hour HEK293T Protein Complementation Assay for Nurr1/retinoid X receptor (RXR) (AID 2283385)
In short: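 Interaction of Nurr1 with RXRα read as reconstituted reporter fluorescence in a HEK293T fragment-complementation system, 8 h post-treatment; increase over DMSO baseline analysed.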

[8] = molecular target: Bile acid receptor (Homo sapiens) (UniProt Q96RI1); assay: OT_FXR_FXRSRC1_0480: Odyssey Thera (OT) 8-hour HEK293T Protein-Complementation Assay for Farnesoid X receptor/SRC-1 Co-activator (AID 2283383)
In short: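 Binding of FXR to coactivator SRC-1 was read as fluorescence from a reconstituted split reporter in HEK293T cells, 8 h after chemical addition. Only increases in signal versus DMSO were fit.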

[9] = CEETOX_H295R_11DCORT: CeeTox H295R High-throughput Steroidogenesis Assay for 11-Deoxycortisol (11DCORT) (AID 2283432; active = hit-call score of the fitted dose curve at least 0.9, where 1 is the maximum; inactive = score below 0.9;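 for AC50: 11-deoxycortisol secreted into the medium measured by LC-MS/MS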); details: actives raise or lower the signal
In short: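 Human adrenal H295R cells were prestimulated with 10 uM forskolin for 48 h, then exposed to test chemical (0.1% DMSO final) for 48 h. Medium 11-deoxycortisol was quantified by MTBE extraction and HPLC-MS/MS; bidirectional fitting relative to DMSO.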

[10] = CEETOX_H295R_OHPREG: CeeTox H295R High-throughput Steroidogenesis Assay for OH-Pregnenolone (OHPREG) (AID 2283434; active = hit-call score of the fitted dose curve at least 0.9, where 1 is the maximum; inactive = score below 0.9); details: actives raise or lower the signal
In short: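 Secreted 17alpha-hydroxypregnenolone measured by HPLC-MS/MS after liquid-liquid extraction. Human adrenal H295R cells received 48 h forskolin (10 uM) stimulation before 48 h chemical exposure at 0.1% final DMSO; MTT viability in same wells; bidirectional fit against DMSO.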

Measured: AC50

CCOC(=O)c1ccccc1N
inactive: [1] | [2] | [3] | [4] | [5] | [6]

CC(Cl)(Cl)C(=O)O
inactive: [1] | [2] | [7] | [4] | [5] | [6]

CCOP(=S)(OCC)SCSCC
inactive: [1] | [2] | [3] | [7] | [5] | [6]
active: [8] 32.6 µM

CCC(C)(C)c1ccc(O)cc1
inactive: [3] | [7] | [5] | [6] | [9] | [10]
active: [1] 1.32 µM | [2] 0.619 µM | [8] 60.9 µM | [4] 66.4 µM

O=S1(=O)OCC2C(CO1)C1(Cl)C(Cl)=C(Cl)C2(Cl)C1(Cl)Cl (stereo unspecified)
inactive: [1] | [2] | [7] | [5] | [6]
active: [8] 49.3 µM | [3] 50 µM | [9] 7.28 µM | [10] 2.84 µM

CC(C)(C)OOC(C)(C)C
inactive: [1] | [2] | [8] | [4] | [5] | [6]

CCNc1nc(Cl)nc(NC(C)(C)C)n1
inactive: [1] | [2] | [8] | [3] | [7] | [4] | [5] | [6] | [9]
active: [10] 9.93 µM

CCCN(CCC)c1c([N+](=O)[O-])cc(C(C)C)cc1[N+](=O)[O-]
active: [1] 12.2 µM | [7] 75.7 µM | [4] 80.9 µM
inactive: [2] | [7] | [4] | [5] | [6]

O=S(=O)(c1ccc(O)cc1)c1ccc(O)cc1
inactive: [8] | [5] | [6] | [10]
active: [1] 12.6 µM | [2] 51.9 µM | [9] 19.1 µM

CCCCc1ccccc1
inactive: [1] | [2] | [8] | [7] | [4] | [5] | [6]

Cc1ccc(N)cc1N
inactive: [1] | [2] | [8] | [3] | [7] | [4] | [5] | [6] | [9] | [10]

CCC1(c2ccccc2)C(=O)N=C(O)NC1=O (stereo unspecified)
inactive: [1] | [2] | [7] | [4] | [5] | [6]

O=[N+]([O-])c1ccc(Cl)c(Cl)c1
inactive: [1] | [2] | [8] | [3] | [7] | [5] | [6]

CCN(CC)c1ccccc1
inactive: [1] | [2] | [3] | [7] | [4] | [5] | [6]

Nc1ccc(Cl)cc1
inactive: [1] | [2] | [7] | [4] | [5] | [6] | [9] | [10]
active: [4] 2.33 µM

CCCCN(CCCC)SN(C)C(=O)Oc1cccc2c1OC(C)(C)C2
inactive: [1] | [2] | [7] | [4] | [5] | [6]
active: [7] 86.2 µM | [4] 84.7 µM

Cc1ccc([N+](=O)[O-])cc1C
inactive: [1] | [2] | [8] | [3] | [7] | [4] | [5] | [6]

ClC(Cl)(Cl)c1ccccc1
inactive: [1] | [2] | [8] | [3]

CCCCC(CC)COP(=O)(Oc1ccccc1)Oc1ccccc1 (stereo unspecified)
active: [8] 2.85 µM | [4] 82.1 µM
inactive: [1] | [2] | [3] | [7] | [6]

CCCCc1ccc(O)cc1
inactive: [1] | [2] | [8] | [7] | [4] | [5] | [6] | [9] | [10]
active: [3] 67.9 µM

CCOc1ccc(C(C)(C)COCc2cccc(Oc3ccccc3)c2)cc1
inactive: [1] | [2] | [8] | [7] | [4] | [5] | [6]

ClC1=C(Cl)C2(Cl)C3C(Cl)C(Cl)CC3C1(Cl)C2(Cl)Cl (stereo unspecified)
inactive: [1] | [2] | [8] | [5] | [6]

O=P(OCC(Br)CBr)(OCC(Br)CBr)OCC(Br)CBr (stereo unspecified)
inactive: [1] | [2] | [7] | [5] | [6]
active: [8] 11.4 µM | [3] 29 µM | [4] 73.9 µM

CO/N=C(/C(=O)OC)c1ccccc1COc1ccccc1C
active: [1] 15.7 µM | [2] 21.9 µM | [8] 13.4 µM | [3] 12.4 µM | [9] 3.98 µM | [10] 13.1 µM
inactive: [7]

CCCCN(CC)C(=O)SCCC
inactive: [1] | [2] | [8] | [3] | [5] | [6]

O=P(Oc1ccccc1)(Oc1ccccc1)Oc1ccccc1
inactive: [3] | [7] | [4] | [5] | [6]
active: [1] 12.4 µM | [2] 7.54 µM | [8] 11.9 µM | [9] 2.92 µM | [10] 3.68 µM

O=NN1CCCC1
inactive: [1] | [2] | [8] | [3] | [7] | [5] | [6]

CCCCC(CC)COC(=O)c1c(Br)c(Br)c(Br)c(Br)c1C(=O)OCC(CC)CCCC (stereo unspecified)
inactive: [1] | [2] | [8] | [3] | [7] | [4] | [5] | [6]

CCCCCCCc1ccc(O)cc1
active: [7] 50 µM | [4] 50 µM
inactive: [1] | [2] | [7] | [4] | [5] | [6]

CCCCN(CCCC)N=O
inactive: [1] | [2] | [8] | [7] | [4] | [5] | [6]

c1nc[nH]n1
inactive: [1] | [2] | [8] | [4] | [5] | [6]

O=c1ssc(Cl)c1Cl
inactive: [1] | [2] | [5] | [6]
active: [3] 11.4 µM

O=C(CBr)OCc1ccccc1
inactive: [1] | [2] | [8] | [7] | [4] | [5] | [6]

OCC1CO1 (stereo unspecified)
inactive: [1] | [2] | [3] | [7] | [4] | [5] | [6]

O=C(O)C1C(C(=O)O)C2(Cl)C(Cl)=C(Cl)C1(Cl)C2(Cl)Cl (stereo unspecified)
inactive: [1] | [2] | [8] | [3]

CC(C)(C)N(NC(=O)c1ccc(Cl)cc1)C(=O)c1ccccc1
inactive: [1] | [2] | [3] | [4] | [5] | [6]
active: [8] 70.1 µM
